Data from PubChem BioAssay (NCATS).
Results filed as inconclusive are left out. Calls of active or inactive are those of the source. Calls come from the whole dose curve; as a rule, active = well fitted inhibition curve with a large enough effect; inconclusive = small, poorly fitted or top-dose-only effect; inactive = no such curve, though single readings can be large or run the other way.

Experiment: qHTS for Inhibitors of the Aldehyde Dehydrogenase Family (ALDH1A2, ALDH1A3, ALDH2, ALDH3A1) (AID 2061307); note: nearly all actives have a fitted effect of over 50% in size; for Potency: test system not described further here
Details: ALDH inhibition qHTS; series mostly up to 50.3 µM; activity change, negative = inhibition: at the top concentration
% is set by controls: 0 for no effect and ±100 for the full control effect; potency is the fitted concentration of half-maximal effect.

Potency, active:
O=C(Nc1nc(-c2ccccn2)cs1)C1CCCCC1 3.98 µM
O=C(c1ccc(Cl)cc1)c1no[n+]([O-])c1C(=O)c1ccc(Cl)cc1 7.98 µM
COc1ccc(-n2c(C)cc(C3=NNC(=NC4CC4)SC3)c2C)cc1 4.49 µM
Cc1cccc2c1NC(=O)C2(O)CC(=O)c1ccco1 (stereo not given) 0.565 µM
Fc1cccc(F)c1CNCc1cccnc1-n1cccn1 3.98 µM
O=C(NC1CCCC1)c1csc(N2CCN(c3cccc(Cl)c3)CC2)n1 3.16 µM
Cn1ccc(=Nc2ccc(NC(=O)c3ccc(N=c4ccn(C)c5ccc([N+](=O)[O-])cc45)cc3[N+](=O)[O-])cc2)cc1 5.65 µM
CCn1c(C(=O)NCCc2ccc(OC)cc2)cc2sccc21 2.01 µM
O=C(Nc1ncc(CN2CCCCC2)s1)c1ccc(-c2cccc([N+](=O)[O-])c2)o1 11.3 µM
O=C(Cc1ccc(-c2csc(Nc3ccc(F)cc3)n2)s1)N1CCOCC1 7.12 µM
O=C(O)c1ccc(-n2[nH]c(-c3ccccc3)cc2=O)cc1 8.91 µM
O=C1CC(c2c(F)cccc2F)c2sc(N3CCOCC3)nc2N1 (stereo not given) 11.3 µM
COc1ccc(-n2ncc3c2CCCC3NC(=O)c2cccc(C(F)(F)F)c2)cc1 (stereo not given) 11.3 µM
COc1cc(O)c(C(CC(=O)N2CC(C)CC(C)C2)c2ccc(NC(C)=O)cc2)c(OC)c1 (stereo not given) 31.6 µM

Activity change, negative = inhibition, inactive:
O=C(Nc1cccc(S(=O)(=O)N2CCOCC2)c1)c1cc(-c2cccnc2)nc2ccccc12 -53.6%
O=C(c1ccco1)N1CCN(Cc2nc3ccccc3c(=O)n2-c2ccccc2C(F)(F)F)CC1 -22.8%
COc1ccccc1CNC(=O)c1ccccc1N -12.6%
O=C(O)c1csc(-n2[nH]c(-c3ccc(F)c(F)c3)cc2=O)n1 -26.5%
Cc1c(NCCOc2ccccc2F)cccc1C(N)=O -34% [at 34.4 µM]
Cc1cccc(NC(=O)c2nc(C)n(-c3ccc(F)cc3)n2)n1 0% [at 34.4 µM]
COc1ccc(NC(=O)C2CCN(c3ccc(Sc4ccc(C)cc4)nn3)CC2)cc1 -34.3% [at 34.4 µM]
O=C(c1ccco1)N1CCN(Cc2nc3ccccc3c(=O)n2-c2ccccc2[N+](=O)[O-])CC1 -18%
CC(=O)Nc1ccc(OCc2cn(CC(=O)c3ccc(O)cc3)nn2)cc1 -16.1%
O=[N+]([O-])c1cccnc1S(=O)(=O)c1ccccc1 -30.2%
Cc1ccc2c(c1)/C(=C\C(=O)c1cccnc1)C(=O)N2 4.36%
COc1ccc(CC2NCCC3=CC(=O)CCC32)cc1O (stereo not given) 0%
O=C(Nc1ccncc1)c1cccs1 -78.7%
N[C@H](CCC(=O)Nc1cccc(-c2nn3c(=O)cc(N4CCNCC4)nc3s2)c1)C(=O)O 1.94%
CCOc1ccc(NC(=O)Cn2c(=O)n(-c3ccccc3)c(=O)c3ccc(C(=O)NCc4ccc5c(c4)OCO5)cc32)cc1 -39.9% [at 34.4 µM]
COc1ccc(-c2cc(=O)n(-c3nc(C(=O)O)cs3)[nH]2)cc1 -8.63%
NC(=O)Nc1ccc(CNC(=O)C2Cc3ccccc3O2)cc1 (stereo not given) -4.52% [at 34.4 µM]
Cc1nc(-c2ccc(Cl)s2)sc1C(=O)Nc1ccc(C(N)=O)c(F)c1 -63.1% [at 34.4 µM]
CC1(C)c2nc(-c3ccc(F)cc3)c(Nc3ccc(F)cc3)n2CCN1C(=O)CN -23.2%
C#CCOC(=O)NCCCC[C@H](N)C(=O)O -13%
CSc1cc2c(s1)c1cnn(Cc3cccc(N)c3)c(=O)c1n2C 9.91%
CCN(CC)C(=O)c1ccc(S(=O)(=O)N2CCC(c3nc4ccccc4s3)CC2)cc1 -10.7%
c1ccc(CCN(Cc2ccccc2)C2CCN(Cc3ccc4c(c3)OCCO4)CC2)cc1 20.9%
Cc1cc(NC(=O)c2cscn2)ccc1C(=O)O -13.7% [at 34.4 µM]
CC(=O)c1cccc(Nc2cc(C)nc3nc(-c4ccccc4C)nn23)c1 -43.1% [at 34.4 µM]
O=C(O)c1ccnc(-n2cc(Br)cn2)c1 -2.09%
